From PubChem BioAssay (Tox21)
Several values for one entry are separate records, joined by “and”; a condition that tells them apart may be missing. Identical values can stand only once. Results filed as inconclusive are left out. Entries that show only a call come without a potency. More than one record can exist for a structure, and the calls need not agree. Activity calls are given as the source filed them. Unless noted, calls come from the whole dose curve.

target: Nuclear receptor subfamily 1 group I member 2 (Homo sapiens) (UniProt O75469); test: Human pregnane X receptor (PXR) small molecule agonists, qHTS assay (AID 1346982; active = well fitted curve in the direction sought with a large enough effect in the repeat runs; an effect the other way counts as inactive or inconclusive; note: nearly all actives have a fitted effect of over 35% in size; note: potency is the fitted concentration of half-maximal effect); conditions: PXR-Luc HepG2, CYP3A4 luciferase reporter, 24 h; series mostly up to 92.4 µM; activation: at the top concentration
Sequence (O75469 whole entry, looked up): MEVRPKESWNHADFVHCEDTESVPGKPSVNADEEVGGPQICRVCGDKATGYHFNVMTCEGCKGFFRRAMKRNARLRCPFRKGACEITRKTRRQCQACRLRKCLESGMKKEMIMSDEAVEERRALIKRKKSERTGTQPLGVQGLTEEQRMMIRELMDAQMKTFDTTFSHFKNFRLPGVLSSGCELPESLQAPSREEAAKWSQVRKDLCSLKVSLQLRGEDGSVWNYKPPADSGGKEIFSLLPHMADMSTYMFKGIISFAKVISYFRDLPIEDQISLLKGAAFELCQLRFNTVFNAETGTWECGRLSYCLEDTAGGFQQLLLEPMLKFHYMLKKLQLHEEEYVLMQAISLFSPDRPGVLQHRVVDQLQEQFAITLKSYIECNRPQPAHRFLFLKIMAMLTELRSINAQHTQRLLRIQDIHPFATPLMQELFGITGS
In short: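 Stable HepG2 line reporting PXR-mediated CYP3A4 expression via luciferase. Treatment: 24 hr with compounds in DMSO at 37 C. Detection: ONE-Glo luminescence.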

| SMILES | Potency |
| --- | --- |
| Nc1cc(Cl)cc(Cl)c1 | inactive |
| O=C(O)C1C(C(=O)O)C2(Cl)C(Cl)=C(Cl)C1(Cl)C2(Cl)Cl (stereo unspecified) | inactive |
| O=C(O)Cc1ccccc1 | inactive |
| CC(=O)/C=C/c1ccccc1 | inactive |
| C/C=C/c1ccc2c(c1)OCO2 | inactive |
| Cc1cccc(C)c1N | inactive |
| N#Cc1cccc(C#N)c1 | inactive |
| Nc1cccc(Cl)c1 | inactive |
| COP(=S)(OC)SCN1C(=O)c2ccccc2C1=O | inactive |
| CC(C)CCCCCCOC(=O)c1ccccc1C(=O)OCCCCCCC(C)C | inactive |
| CN(C)C(=O)Cl | inactive |
| NNc1ccccc1 | 61 µM (active) and inactive |
| CCCCCCCCCCCCCCCCCC(=O)O | 30.4 µM (active) and inactive |
| CC12CC1(C)C(=O)N(c1cc(Cl)cc(Cl)c1)C2=O (stereo unspecified) | 60.9 µM (active) and 24.3 µM (active) |
| CC[N+](=O)[O-] | inactive |
| O=C(O)C(Br)Br | inactive |

target: Nuclear receptor subfamily 1 group I member 2 (Rattus norvegicus) (UniProt Q9R1A7); test: Rat pregnane X receptor (rPXR) activation by small molecules, qHTS assay (AID 1346983; active = well fitted curve in the direction sought with a large enough effect in the repeat runs; an effect the other way counts as inactive or inconclusive; note: nearly all actives have a fitted effect of over 20% in size); conditions: rPXR luciferase reporter cells, One-Glo luminescence, 24 h; max activation: stronger effect = higher value
Sequence (Q9R1A7 whole entry, looked up): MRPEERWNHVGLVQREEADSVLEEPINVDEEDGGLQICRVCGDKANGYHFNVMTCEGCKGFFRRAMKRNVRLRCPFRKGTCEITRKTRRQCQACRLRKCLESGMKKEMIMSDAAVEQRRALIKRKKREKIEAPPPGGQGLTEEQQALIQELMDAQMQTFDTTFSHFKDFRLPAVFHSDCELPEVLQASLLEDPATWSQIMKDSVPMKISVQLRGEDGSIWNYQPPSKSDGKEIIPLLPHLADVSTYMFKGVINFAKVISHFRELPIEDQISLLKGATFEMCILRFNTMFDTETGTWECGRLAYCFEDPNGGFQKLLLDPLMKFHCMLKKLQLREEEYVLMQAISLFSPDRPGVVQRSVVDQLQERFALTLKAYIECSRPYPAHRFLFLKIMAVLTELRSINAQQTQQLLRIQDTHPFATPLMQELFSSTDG
In short: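 Cell-based rPXR luciferase reporter assay, 2,000 cells per well, rested 5hr at 37 C before compound addition in DMSO, then 24 hr at 37 C. One-Glo reagent was added and luminescence read after 30 min at room temperature.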

| SMILES | max activation |
| --- | --- |
| C=CCN=C=S | 0.185% (inactive) |
| CCOP(=S)(OCC)Oc1cc(C)nc(C(C)C)n1 | 0.813% (inactive) |
| COP(=S)(OC)Oc1ccc(SC)c(C)c1 | 1.15% (inactive) |
| OC[C@@H](O)[C@H]1O[C@@H]2O[C@H](C(Cl)(Cl)Cl)O[C@@H]2[C@H]1O | -1.13% (inactive) |
| COP(=S)(OC)SCN1C(=O)c2ccccc2C1=O | -1.79% (inactive) |
| Nc1nc(N)nc(NC2CC2)n1 | -4.09% (inactive) |
| NNc1ccccc1 | -1.33% (inactive) |

target: Nuclear receptor subfamily 1 group I member 2 (Homo sapiens) (UniProt O75469); test: CYP3A4 induction through human pregnane X receptor (PXR) by small molecules, qHTS assay (AID 1346984; active = well fitted curve in the direction sought with a large enough effect in the repeat runs; an effect the other way counts as inactive or inconclusive; note: nearly all actives have a fitted effect of over 40% in size); conditions: DPX-2 HepG2 PXR, CYP3A4-luciferin luminescence, 24 h; series mostly up to 46.1 µM; activation: at the top concentration
In short: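 After 24 h at 37C with compound, DPX-2 cells (HepG2, co-transfected PXR response element and CYP3A4 promoter-luciferase) got 3uM final P450-Glo Luciferin-IPA for 3 h; One-Glo luminescence followed.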

| SMILES | activation |
| --- | --- |
| C=CCN=C=S | 1.2% (inactive) |
| CCOP(=S)(OCC)Oc1cc(C)nc(C(C)C)n1 | -14.1% (inactive) |
| COP(=S)(OC)Oc1ccc(SC)c(C)c1 | -11.4% (inactive) |
| OC[C@@H](O)[C@H]1O[C@@H]2O[C@H](C(Cl)(Cl)Cl)O[C@@H]2[C@H]1O | 1.32% (inactive) |
| COP(=S)(OC)SCN1C(=O)c2ccccc2C1=O | -5.22% (inactive) |
| Nc1nc(N)nc(NC2CC2)n1 | -2.26% (inactive) |
| CCCCCCCCCCCCCCCCCC(=O)O | -0.79% (inactive) |

target: Nuclear receptor subfamily 1 group I member 2 (Homo sapiens) (UniProt O75469); test: Human pregnane X receptor (PXR) activation by small molecules, qHTS assay (AID 1346985; active = well fitted curve in the direction sought with a large enough effect in the repeat runs; an effect the other way counts as inactive or inconclusive; note: nearly all actives have a fitted effect of over 40% in size); conditions: DPX-2 HepG2 CYP3A4-luciferase, 24 h; series mostly up to 38.3 µM; activation: at the top concentration
In short: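 DPX-2 cells (HepG2 co-transfected with a PXR response element and a CYP3A4-promoter luciferase construct) were seeded at 2,000 per well, rested 5 hr at 37C, then exposed to DMSO-dissolved compounds for 24 hr. Activation was read as luciferase luminescence.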

| SMILES | activation |
| --- | --- |
| C=CCN=C=S | 11.9% (inactive) |
| CCOP(=S)(OCC)Oc1cc(C)nc(C(C)C)n1 | 15.2% (inactive) |
| COP(=S)(OC)Oc1ccc(SC)c(C)c1 | 51.2% (inactive) |
| OC[C@@H](O)[C@H]1O[C@@H]2O[C@H](C(Cl)(Cl)Cl)O[C@@H]2[C@H]1O | 1.19% (inactive) |
| COP(=S)(OC)SCN1C(=O)c2ccccc2C1=O | 0.912% (inactive) |
| Nc1nc(N)nc(NC2CC2)n1 | 11.9% (inactive) |
| NNc1ccccc1 | -3.06% (inactive) |
| CCCCCCCCCCCCCCCCCC(=O)O | 2.2% (inactive) |

target: Acetylcholinesterase (Homo sapiens) (UniProt P22303); test: Acetylcholinesterase (AChE) small molecule antagonists: colormetric cell-based qHTS assay (AID 1347395); conditions: SH-SY5Y cells AChE activity, colorimetric (Ellman); series mostly up to 115 µM; activity, negative = inhibition: at the top concentration; note: nearly all actives have a fitted effect of over 30% in size; note: potency is the fitted concentration of half-maximal effect
Sequence (P22303 whole entry, looked up): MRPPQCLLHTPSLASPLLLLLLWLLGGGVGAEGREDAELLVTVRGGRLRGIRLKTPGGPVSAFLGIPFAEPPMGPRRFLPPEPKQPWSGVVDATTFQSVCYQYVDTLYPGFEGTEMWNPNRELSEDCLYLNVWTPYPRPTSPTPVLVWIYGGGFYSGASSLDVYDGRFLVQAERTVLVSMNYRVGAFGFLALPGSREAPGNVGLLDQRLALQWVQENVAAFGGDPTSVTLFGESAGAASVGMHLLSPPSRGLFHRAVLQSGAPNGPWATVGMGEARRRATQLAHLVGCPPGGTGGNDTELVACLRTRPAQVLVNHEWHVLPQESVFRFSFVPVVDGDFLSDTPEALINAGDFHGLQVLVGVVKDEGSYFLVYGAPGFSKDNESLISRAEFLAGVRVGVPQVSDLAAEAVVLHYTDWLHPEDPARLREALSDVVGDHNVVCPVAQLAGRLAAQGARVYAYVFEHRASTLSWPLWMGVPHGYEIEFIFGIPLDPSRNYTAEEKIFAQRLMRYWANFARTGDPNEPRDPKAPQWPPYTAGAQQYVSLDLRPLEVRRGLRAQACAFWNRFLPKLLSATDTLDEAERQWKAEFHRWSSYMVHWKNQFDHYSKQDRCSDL
In short: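 SH-SY5Y cells; cpd 30 min 37 C; + DTNB/acetylthiocholine, 90 min 37 C; colorimetric thiocholine read; qHTS.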

| SMILES | Potency |
| --- | --- |
| C=CCN=C=S | inactive |
| CCOP(=S)(OCC)Oc1cc(C)nc(C(C)C)n1 | 31.9 µM (active) and 71 µM (active) and inactive |
| Nc1cc(Cl)cc(Cl)c1 | inactive |
| O=C(O)C1C(C(=O)O)C2(Cl)C(Cl)=C(Cl)C1(Cl)C2(Cl)Cl (stereo unspecified) | inactive |
| N#Cc1ccccn1 | inactive |
| [N-]=[N+]=CC(=O)OC[C@H](N)C(=O)O | inactive |
| CN(C)NC(=O)CCC(=O)O | inactive |
| CC(=O)C1CCOC1=O (stereo unspecified) | inactive |
| O=C(O)Cc1ccccc1 | inactive |
| COP(=S)(OC)Oc1ccc(SC)c(C)c1 | inactive |
| c1ccc2c(c1)CCCC2 | inactive |
| CC(=O)/C=C/c1ccccc1 | inactive |
| C/C=C/c1ccc2c(c1)OCO2 | inactive |
| Cc1cccc(C)c1N | inactive |
| COc1nc(NC(C)C)nc(NC(C)C)n1 | inactive |
| N#Cc1cccc(C#N)c1 | inactive |
| Nc1cccc(Cl)c1 | inactive |
| OC[C@@H](O)[C@H]1O[C@@H]2O[C@H](C(Cl)(Cl)Cl)O[C@@H]2[C@H]1O | inactive |
| COP(=S)(OC)SCN1C(=O)c2ccccc2C1=O | 71.5 µM (active) and 39.9 µM (active) |
| Nc1nc(N)nc(NC2CC2)n1 | inactive |
| Cc1ccc(N=C=O)cc1N=C=O | inactive |
| CC(C)CCCCCCOC(=O)c1ccccc1C(=O)OCCCCCCC(C)C | inactive |
| CN(C)C(=O)Cl | inactive |
| Cc1ccc(O)c(C)c1 | inactive |
| C=CC#N | inactive |
| CC12CC1(C)C(=O)N(c1cc(Cl)cc(Cl)c1)C2=O (stereo unspecified) | inactive |
| C=C(C)C(=O)OCC(CC)CCCC (stereo unspecified) | inactive |
| CC[N+](=O)[O-] | inactive |
| O=C(O)C(Br)Br | inactive |

target: Acetylcholinesterase (Homo sapiens) (UniProt P22303); test: Acetylcholinesterase (AChE) small molecule antagonists: enzyme-based qHTS assay (AID 1347397); conditions: Potency: AChE enzyme activity inhibition; series mostly up to 115 µM; activity change, negative = inhibition: at the top concentration; note: nearly all actives have a fitted effect of over 55% in size
In short: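 Compound or DMSO vehicle was pin-transferred onto recombinant human AChE (50 mU/mL as dispensed) and left 30 min at room temperature. Acetylthiocholine with DTNB then started the reaction, read colorimetrically 10 min later.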

| SMILES | Potency | activity change, negative = inhibition |
| --- | --- | --- |
| C=CCN=C=S | inactive | – |
| CCOP(=S)(OCC)Oc1cc(C)nc(C(C)C)n1 | – | -8.17% [at 53 µM] (inactive) |
| Nc1cc(Cl)cc(Cl)c1 | inactive | – |
| O=C(O)C1C(C(=O)O)C2(Cl)C(Cl)=C(Cl)C1(Cl)C2(Cl)Cl (stereo unspecified) | inactive | – |
| N#Cc1ccccn1 | inactive | – |
| [N-]=[N+]=CC(=O)OC[C@H](N)C(=O)O | inactive | – |
| CN(C)NC(=O)CCC(=O)O | inactive | – |
| CC(=O)C1CCOC1=O (stereo unspecified) | inactive | – |
| O=C(O)Cc1ccccc1 | inactive | – |
| COP(=S)(OC)Oc1ccc(SC)c(C)c1 | inactive | – |
| c1ccc2c(c1)CCCC2 | inactive | – |
| CC(=O)/C=C/c1ccccc1 | inactive | – |
| C/C=C/c1ccc2c(c1)OCO2 | inactive | – |
| Cc1cccc(C)c1N | inactive | – |
| COc1nc(NC(C)C)nc(NC(C)C)n1 | inactive | – |
| N#Cc1cccc(C#N)c1 | inactive | – |
| Nc1cccc(Cl)c1 | inactive | – |
| OC[C@@H](O)[C@H]1O[C@@H]2O[C@H](C(Cl)(Cl)Cl)O[C@@H]2[C@H]1O | inactive | – |
| COP(=S)(OC)SCN1C(=O)c2ccccc2C1=O | inactive | – |
| Nc1nc(N)nc(NC2CC2)n1 | inactive | – |
| Cc1ccc(N=C=O)cc1N=C=O | inactive | – |
| CC(C)CCCCCCOC(=O)c1ccccc1C(=O)OCCCCCCC(C)C | inactive | – |
| CN(C)C(=O)Cl | inactive | – |
| Cc1ccc(O)c(C)c1 | inactive | – |
| C=CC#N | inactive | – |
| CC12CC1(C)C(=O)N(c1cc(Cl)cc(Cl)c1)C2=O (stereo unspecified) | inactive | – |
| C=C(C)C(=O)OCC(CC)CCCC (stereo unspecified) | inactive | – |
| CC[N+](=O)[O-] | inactive | – |
| O=C(O)C(Br)Br | inactive | – |
